High-throughput results (PubChem BioAssay)
L3MBTL1 block: L3MBTL1 (human) inhibition | Q9Y468 | AlphaScreen L3MBTL1–H3K9me1 peptide binding | Potency, µM (titrated, usually from 57.1 µM), most hits filed as inhibitors | actives 0.66% (n = 230,000); note: nearly all actives have a fitted effect of over 60% in size
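L3MBTL1 50 nM + b-AHA-H3(1-15)K9me1 75 nM, 30 min RT; compound added, 30 min RT; streptavidin donor/Ni-chelate acceptor beads 10 ug/mL each final, 30 min RT dark; AlphaScreen read.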
BAZ2B block: inhibitors of human BAZ2B bromodomain. Q9UIF8. AlphaScreen BAZ2B-H3K14Ac peptide displacement. Potency, µM (highest dose often 114 µM), most hits filed as inhibitors. actives 4.4% (n = 360,000); note: nearly all actives have a fitted effect of over 60% in size
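AlphaScreen displacement: compounds (up to 110uM) incubated 30 min at room temperature with a preformed 50 nM BAZ2B/50 nM biotinylated H3K14Ac peptide complex in PBS pH 7.4 with Tween-20. Donor and acceptor beads at 10 ug/mL final added, 20 min light-protected before reading.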
JMJD2A Tudor inh: JMJD2A Tudor domain (human) inhibition. Potency, µM (series often up to 114 µM), usual class: inhibitors. actives 4.4% (n = 390,000). AlphaScreen JMJD2A-Tudor / H3K4me3 peptide binding. O75164. AID 504339; note: nearly all actives have a fitted effect of over 50% in size
HP1b chromo inh: blocks HP1-beta chromodomain binding to methylated histone tails; P83916; AlphaScreen HP1-beta / biotin-H3K9me3 peptide binding; Potency, µM (titrated, usually from 114 µM), usual class: inhibitors; actives 0.56% (n = 390,000); AID 540317; note: nearly all actives have a fitted effect of over 70% in size
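HP1-beta protein (50 nM final) preincubated 30 min at room temperature with biotinylated H3(1-18)K9me3 peptide (50 nM) in PBS pH 7.4, 0.01% Tween-20, then compound added for 30 min. AlphaScreen streptavidin donor/nickel chelate acceptor beads (10 ug/mL final), 30 min dark, luminescence read.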
PI5P4K alpha inh: inhibitors of human PI5P4K alpha; P48426; PI5P4Kalpha enzyme, ADP-Glo luminescence, 60 min; stronger effect = lower value; max response, %; actives 1.2% (n = 330,000); active = max response of -50% or lower; inconclusive = between -30% and -50%; inactive = -30% or higher; note: value at the top dose of about 77 µM
Target sequence (P48426 whole entry, looked up): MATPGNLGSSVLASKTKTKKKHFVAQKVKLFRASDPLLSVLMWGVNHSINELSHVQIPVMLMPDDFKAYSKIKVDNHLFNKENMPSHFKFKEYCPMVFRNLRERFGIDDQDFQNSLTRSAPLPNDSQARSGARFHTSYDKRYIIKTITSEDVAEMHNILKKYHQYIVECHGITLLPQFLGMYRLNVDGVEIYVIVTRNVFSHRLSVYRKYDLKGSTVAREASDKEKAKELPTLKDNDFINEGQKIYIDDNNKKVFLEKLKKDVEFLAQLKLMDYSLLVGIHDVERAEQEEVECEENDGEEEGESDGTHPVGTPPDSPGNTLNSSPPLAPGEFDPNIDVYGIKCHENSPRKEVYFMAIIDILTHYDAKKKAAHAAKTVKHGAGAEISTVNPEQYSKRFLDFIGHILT
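Quantitative HTS of the MLSMR library against PI5P4Kalpha with substrate. ATP added last at 5 microM final; room temperature, 60 minutes. Remaining ATP depleted, ADP converted and read as luminescence.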
G9a inh: blocks human histone lysine methyltransferase G9a; Q96KQ7; G9a H3K9 monomethylation, AlphaScreen, 2 h; Potency, µM (titrated, usually from 102 µM), most hits filed as inhibitors; actives 8.8% (n = 350,000); note: nearly all actives have a fitted effect of over 75% in size
Target sequence (Q96KQ7 913-1193 limits assumed): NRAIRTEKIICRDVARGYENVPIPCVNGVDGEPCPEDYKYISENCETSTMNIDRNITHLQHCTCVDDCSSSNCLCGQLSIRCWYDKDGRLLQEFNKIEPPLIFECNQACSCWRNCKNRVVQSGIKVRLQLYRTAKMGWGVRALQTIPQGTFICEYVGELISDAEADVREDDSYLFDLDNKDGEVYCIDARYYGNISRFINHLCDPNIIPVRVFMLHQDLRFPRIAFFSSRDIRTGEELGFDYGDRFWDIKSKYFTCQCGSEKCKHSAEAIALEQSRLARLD
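G9a (20 nM) was preincubated 15 min with compound, then reacted 2 h at room temperature with 500 nM biotin-H3K9 peptide and 20 µM SAM. Monomethyl-H3K9 detected by AlphaScreen using anti-H3K9me1 antibody.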
Each line names hits and unclear results; the compound was inactive in the other large screens. The list is not random: actives were taken first. Their share in the collection is about 11%. Unless noted, calls come from the whole dose curve; as a rule, active = well fitted inhibition curve with a large enough effect; inconclusive = small, poorly fitted or top-dose-only effect; inactive = no such curve, though single readings can be large or run the other way.

COc1ccc(/C=N/N(C)c2cc(=O)n(C)c(=O)[nH]2)cc1OC	BAZ2B block 79µM, G9a inh 40µM
Cc1ccc(S(=O)(=O)N(CCc2ccccc2)CC(=O)Nc2ccc(Br)cc2)cc1	none (no result: L3MBTL1 block, PI5P4K alpha inh)
Cn1c(=O)c2c(nc(N/N=C/c3cccs3)n2C)n(C)c1=O	G9a inh inconclusive
Cc1ccc(NC(=O)C2CCCN2S(=O)(=O)c2ccc3c(c2)C(C)(C)C(=O)N3C)cc1 (centres undefined)	BAZ2B block inconclusive (no result: L3MBTL1 block, PI5P4K alpha inh)
Cc1cc(=S)c2ccccc2[nH]1	BAZ2B block inconclusive, JMJD2A Tudor inh inconclusive, G9a inh 2µM (no result: L3MBTL1 block)
COc1ccc(-c2nnc(SCC(=O)NC3CCCC3)nc2-c2ccc(OC)c(OC)c2)cc1OC	none (no result: L3MBTL1 block, PI5P4K alpha inh)
CCOc1ccc(-c2cnc(NCc3cccc(Cl)c3)n2C)cc1	BAZ2B block inconclusive, JMJD2A Tudor inh 20µM, HP1b chromo inh inconclusive, G9a inh 7.94µM (no result: L3MBTL1 block, PI5P4K alpha inh)
O=C(O)c1ccc(Cl)c(S(=O)(=O)Nc2ccc(OCc3ccccc3)cc2)c1	G9a inh 39.8µM (no result: L3MBTL1 block)
COc1ccc(C2Nc3ccccc3C(=O)N2Cc2ccco2)cc1 (centres undefined)	none (no result: L3MBTL1 block, BAZ2B block, PI5P4K alpha inh, G9a inh)
CSCC[C@H](NC(=O)c1ccc2ccccc2c1)C(=O)N1CCC2(CC1)NCCc1[nH]cnc12	BAZ2B block inconclusive, JMJD2A Tudor inh inconclusive, G9a inh 45µM (no result: L3MBTL1 block)
CCOC(=O)c1[nH]c2ccc(OC)cc2c1NC(=O)CCN1CCC(C)CC1	G9a inh 4.5µM (no result: L3MBTL1 block)
COc1ccc(N2C(=O)CC(NC3CC3)C2=O)cc1 (centres undefined)	none
Cc1[nH]c(=O)c(C#N)c(C)c1Cl	none
Cc1ncsc1CCC(=O)N1CCCC(Nc2ccc(C(C)C)cc2)C1 (centres undefined)	G9a inh 50µM (no result: L3MBTL1 block)
CCOC(=O)c1c(C)[nH]sc1=S	JMJD2A Tudor inh 25µM, HP1b chromo inh inconclusive, G9a inh 3.5µM
O=c1[nH]c2ccccc2c(O)c1SCCO	BAZ2B block 50µM, JMJD2A Tudor inh 22µM (no result: G9a inh)
O=C(NCCCN1CCCCCC1)c1cc2c(=O)oc3ccccc3c2s1	G9a inh 79µM (no result: L3MBTL1 block)
CCOc1ccc(CCNC(=O)CN2CCN(Cc3ccc(Cl)cc3)C2=O)cc1OCC	none (no result: L3MBTL1 block, PI5P4K alpha inh)
COc1ccc(Br)cc1C(=O)Nc1ccc(N2CCCC2)cc1	BAZ2B block 22.4µM, JMJD2A Tudor inh inconclusive, HP1b chromo inh inconclusive (no result: G9a inh)
O=C(c1ccc(F)cc1)N1CCN(c2ccc([N+](=O)[O-])cc2-n2cccc2)CC1	BAZ2B block inconclusive, JMJD2A Tudor inh inconclusive, G9a inh 50µM (no result: L3MBTL1 block)
C/C(=N\OC(=O)c1c(-c2c(F)cccc2Cl)noc1C)c1nccs1	none
Cc1c(NC(=O)c2ncn[nH]2)cccc1-c1nc2ccccc2s1	BAZ2B block 25µM, JMJD2A Tudor inh inconclusive, G9a inh inconclusive
O=C(N/N=C\c1ccc([N+](=O)[O-])o1)c1ccc(O)cc1	none (no result: L3MBTL1 block, BAZ2B block, JMJD2A Tudor inh, HP1b chromo inh, PI5P4K alpha inh)
CCN(CCC(=O)O)c1ccccc1	BAZ2B block inconclusive, JMJD2A Tudor inh inconclusive, G9a inh inconclusive (no result: L3MBTL1 block)
Cc1ccc2[nH]c(C)cc(=S)c2c1	L3MBTL1 block inconclusive, G9a inh inconclusive
Cc1ccc(NC(=O)Cc2nn(C)c(=O)c3ccccc23)cc1F	JMJD2A Tudor inh 35µM, PI5P4K alpha inh inconclusive
Cc1nc2ccc(NC(=S)N3CCCC3)cc2nc1C	none (no result: G9a inh)
Cc1cc2c(cc1C)N(C(=O)CSC1=NCCS1)C(C)(C)c1ssc(=S)c1-2	L3MBTL1 block inconclusive, BAZ2B block 8.91µM, JMJD2A Tudor inh 6.31µM, HP1b chromo inh inconclusive, G9a inh 5.01µM (no result: PI5P4K alpha inh)
COc1ccc(CN2CC(=O)N(c3cc(Cl)ccc3OC)C2=S)cc1OC	G9a inh inconclusive (no result: L3MBTL1 block)
CCOc1ccc(N2C(=O)CC(NC3CCN(C(=O)c4ccc(F)cc4)CC3)C2=O)cc1 (centres undefined)	G9a inh 13µM (no result: L3MBTL1 block)
N=C(N)c1ccc(OCCCCCOc2ccc(C(=N)N)cc2)cc1	none
CCC1=NN2C(=N)/C(=C/c3ccc(OS(=O)(=O)c4ccccc4)cc3)C(=O)N=C2S1	PI5P4K alpha inh -63 (no result: L3MBTL1 block, G9a inh)
C=CC(C)n1c(Br)nc2c1c(=O)[nH]c(=O)n2C (centres undefined)	G9a inh inconclusive
COc1ccc(NC2CCCN(C(=O)CSc3ccncc3)C2)cc1 (centres undefined)	BAZ2B block 50µM, G9a inh 40µM (no result: L3MBTL1 block)
C=CCn1c(-c2cccc(OC)c2)nc2nc3ccccc3nc21	none
CCOC(=O)c1cnc(SCC(=O)c2ccccc2)nc1N	G9a inh 28.2µM (no result: BAZ2B block, PI5P4K alpha inh)
CC(=O)Nc1ccc(NC(=O)CSc2ccc(-c3ccc4c(c3)OCO4)nn2)cc1	G9a inh 7.9µM
CCCc1cc(C(=O)Cc2ccc(F)cc2)c(O)cc1O	none
CC1CCCN(C(=O)C2CCN(CC3CC=CCC3)CC2)C1 (centres undefined)	JMJD2A Tudor inh 8.9µM, HP1b chromo inh inconclusive, G9a inh inconclusive
COc1cccc(-c2cnc(NCc3cc(Cl)ccc3O)n2C)c1	L3MBTL1 block inconclusive, BAZ2B block 39.8µM, JMJD2A Tudor inh 4.47µM, HP1b chromo inh inconclusive, G9a inh 8.91µM (no result: PI5P4K alpha inh)
